Test results: the supplement of paper PMC10849652
Of roughly 8,800 targets only a part is listed; those with a hit were picked by preference. About 0.5% of all pairs of compound and target were hits. Values without a mark were called inactive.

Key:
Test in all cases: log2 fold change, soluble protein after heating vs DMSO (PISA); higher = thermal stabilisation; K562 lysate, 10 uM; active = over 0.2 and 3.5 SD of the protein, either way, in both replicates (recomputed)
erlotinib = compound: C#Cc1cccc(Nc2ncnc3cc(OCCOC)c(OCCOC)cc23)c1 [erlotinib]
Summary of the method: (§1)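 Soluble protein was defined as the supernatant remaining after 21,000xg for 90 min, following pooling of heated aliquots and adjustment to 0.5% NP-40 at 4°C. Before that, crude K562 extract at 1 mg/mL protein in PBS pH 7.4 with 1 mM MgCl2 was treated with 10 μM compound for 30 min and heated for 3 min across 48°C-58°C. Quantification used TMTpro 16plex LC-MS/MS with channel sums equalised, and values are log-two fold changes in thermal stability relative to solvent controls from duplicates.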

[1] = compound: C/C(=N\NC(=O)C1=CC(=CC=C1)S(=O)(=O)N2CCOCC2)/C3=C(C=CC(=C3)Cl)O
Summary of the method: as §1

[2] = compound: C1=CC(=CC=C1C2=NC3=C(N2)C=C(C=C3)C(=O)N)OC4=CC=C(C=C4)Cl
Summary of the method: as §1

[3] = compound: C1=CC2=C(C=CC(=C2)/C=C\3/C(=O)NC(=NCC4=CC=CS4)S3)N=C1
Summary of the method: as §1

[4] = compound: C1=CC2=NC=CN=C2C=C1/C=C/3\C(=O)NC(=O)S3
Summary of the method: as §1

[5] = compound: C1=CC=C(C=C1)C2=NC(=C(N2)C3=CC=NC=C3)C4=CC(=C(C=C4)Cl)O
Summary of the method: as §1

[6] = compound: C1=CC=C2C(=C1)C3=NNC4=CC=CC(=C43)C2=O
Summary of the method: as §1

[7] = compound: C1CCN(C1)C(=O)NC2=CC=CC(=C2)NC3=NC=C(C(=N3)NCCC4=CN=CN4)Br
Summary of the method: as §1

[8] = compound: C1CN(CCC1(CC2=CC=C(C=C2)Cl)N)C3=NC=NC4=C3C=CN4
Summary of the method: as §1

IRAK-1-4 Inhibitor I = compound: C1COCCN1CCN2C3=CC=CC=C3N=C2NC(=O)C4=CC(=CC=C4)[N+](=O)[O-] [IRAK-1-4 Inhibitor I]
Summary of the method: as §1

ibrutinib = compound: C=CC(=O)N1CCC[C@@H](n2nc(-c3ccc(Oc4ccccc4)cc3)c3c(N)ncnc32)C1 [ibrutinib]
Summary of the method: as §1

[9] = compound: CC(=O)c1cnc2ccc(-c3cc(Cl)c(O)c(Cl)c3)nc2c1N[C@H]1CC[C@H](CN(C)C)CC1
Summary of the method: as §1

ralimetinib = compound: CC(C)(C)Cn1c(N)nc2ccc(-c3[nH]c(C(C)(C)C)nc3-c3ccc(F)cc3)nc21 [ralimetinib]
Summary of the method: as §1

[10] = compound: CC(C)(O)CC(=O)NCCn1ccc2ncnc(Nc3ccc(Oc4cccc(C(F)(F)F)c4)c(Cl)c3)c21
Summary of the method: as §1

[11] = compound: CC(C)C1=C2N=C(C=C(N2N=C1)NCC3=CC=CC=C3)NCCCCCCN
Summary of the method: as §1

[12] = compound: CC1=C(C(CC(=O)N1)C2=CC=C(C=C2)C(F)(F)F)C(=O)NC3=C(C=C4C(=C3)C=NN4)F
Summary of the method: as §1

[13] = compound: CC1=C(C2=C(C=C1)C(=O)C3=CC=CC=C3N2CCCN)C
Summary of the method: as §1

[14] = compound: CC1=C(C=C(C=C1)NC(=O)C2=CC(=CC=C2)C(C)(C)C#N)NC3=CC4=C(C=C3)N=CN(C4=O)C
Summary of the method: as §1

[15] = compound: CC1=C(C=C(C=C1)NC(=O)C2=CC(=CC=C2)N(C)C)NC(=O)C3=CC=C(C=C3)O
Summary of the method: as §1

[16] = compound: CC1=CC=C(C=C1)SC2=C3C=C(SC3=CN=C2)C(=O)N
Summary of the method: as §1

Chain of UniProt Q5R3I4 (Q5R3I4 whole entry, looked up): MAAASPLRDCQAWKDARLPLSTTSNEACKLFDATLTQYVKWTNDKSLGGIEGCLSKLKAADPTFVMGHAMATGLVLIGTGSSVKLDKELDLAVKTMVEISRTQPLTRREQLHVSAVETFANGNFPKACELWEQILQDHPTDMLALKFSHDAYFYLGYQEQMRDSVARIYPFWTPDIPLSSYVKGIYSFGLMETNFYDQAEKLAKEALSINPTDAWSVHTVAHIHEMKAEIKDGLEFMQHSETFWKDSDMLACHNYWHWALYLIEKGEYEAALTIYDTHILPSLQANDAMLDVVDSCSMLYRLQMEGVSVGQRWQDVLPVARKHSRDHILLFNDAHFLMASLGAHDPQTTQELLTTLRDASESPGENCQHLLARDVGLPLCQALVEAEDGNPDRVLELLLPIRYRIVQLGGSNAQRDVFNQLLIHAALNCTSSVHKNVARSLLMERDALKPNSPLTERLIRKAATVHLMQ
Chain of UniProt O60704 (O60704 whole entry, looked up): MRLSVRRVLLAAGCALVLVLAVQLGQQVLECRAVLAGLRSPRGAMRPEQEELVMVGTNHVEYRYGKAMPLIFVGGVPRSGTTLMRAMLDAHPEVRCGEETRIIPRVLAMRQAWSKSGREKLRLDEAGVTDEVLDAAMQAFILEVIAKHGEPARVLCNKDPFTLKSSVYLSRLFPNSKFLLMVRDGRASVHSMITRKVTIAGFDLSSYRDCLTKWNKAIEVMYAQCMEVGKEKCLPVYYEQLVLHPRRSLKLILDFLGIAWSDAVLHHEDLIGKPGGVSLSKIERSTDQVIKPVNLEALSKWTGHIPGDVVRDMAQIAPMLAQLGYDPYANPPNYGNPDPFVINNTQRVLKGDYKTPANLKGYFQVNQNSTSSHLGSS
Chain of UniProt P68366 (P68366 whole entry, looked up): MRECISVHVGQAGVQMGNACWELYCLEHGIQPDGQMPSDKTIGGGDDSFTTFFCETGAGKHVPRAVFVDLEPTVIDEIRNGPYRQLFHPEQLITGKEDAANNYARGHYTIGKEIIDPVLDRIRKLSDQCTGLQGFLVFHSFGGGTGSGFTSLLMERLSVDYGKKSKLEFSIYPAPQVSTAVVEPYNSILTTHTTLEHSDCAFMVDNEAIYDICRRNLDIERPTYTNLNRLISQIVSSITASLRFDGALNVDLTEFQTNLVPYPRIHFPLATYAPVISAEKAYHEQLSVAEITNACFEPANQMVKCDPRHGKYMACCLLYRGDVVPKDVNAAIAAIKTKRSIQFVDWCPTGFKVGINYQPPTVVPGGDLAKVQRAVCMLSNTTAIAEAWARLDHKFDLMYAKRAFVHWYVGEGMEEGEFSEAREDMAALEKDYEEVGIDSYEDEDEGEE
Chain of UniProt Q9UJT0 (Q9UJT0 whole entry, looked up): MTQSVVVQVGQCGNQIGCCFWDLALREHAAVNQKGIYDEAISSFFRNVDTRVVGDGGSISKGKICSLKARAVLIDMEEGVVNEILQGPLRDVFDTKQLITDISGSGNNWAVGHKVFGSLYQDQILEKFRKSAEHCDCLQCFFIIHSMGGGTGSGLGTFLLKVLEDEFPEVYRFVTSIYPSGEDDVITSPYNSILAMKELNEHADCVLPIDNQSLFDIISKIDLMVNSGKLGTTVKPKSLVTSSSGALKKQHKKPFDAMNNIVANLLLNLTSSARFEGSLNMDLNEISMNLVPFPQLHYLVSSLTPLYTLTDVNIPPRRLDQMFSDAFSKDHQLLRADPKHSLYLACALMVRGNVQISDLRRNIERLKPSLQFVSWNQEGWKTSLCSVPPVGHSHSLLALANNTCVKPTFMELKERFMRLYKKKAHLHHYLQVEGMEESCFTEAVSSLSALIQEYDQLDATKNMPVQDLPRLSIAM
Chain of UniProt Q13595 (Q13595 whole entry, looked up): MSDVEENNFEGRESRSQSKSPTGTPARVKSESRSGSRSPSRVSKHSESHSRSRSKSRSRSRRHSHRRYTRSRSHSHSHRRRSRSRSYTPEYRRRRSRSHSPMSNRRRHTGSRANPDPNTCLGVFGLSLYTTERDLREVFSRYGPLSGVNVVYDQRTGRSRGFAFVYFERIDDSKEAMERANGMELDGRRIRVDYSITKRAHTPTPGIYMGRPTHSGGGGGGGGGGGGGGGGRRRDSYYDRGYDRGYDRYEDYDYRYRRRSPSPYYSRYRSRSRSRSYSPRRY
Chain of UniProt Q9ULW0 (Q9ULW0 whole entry, looked up): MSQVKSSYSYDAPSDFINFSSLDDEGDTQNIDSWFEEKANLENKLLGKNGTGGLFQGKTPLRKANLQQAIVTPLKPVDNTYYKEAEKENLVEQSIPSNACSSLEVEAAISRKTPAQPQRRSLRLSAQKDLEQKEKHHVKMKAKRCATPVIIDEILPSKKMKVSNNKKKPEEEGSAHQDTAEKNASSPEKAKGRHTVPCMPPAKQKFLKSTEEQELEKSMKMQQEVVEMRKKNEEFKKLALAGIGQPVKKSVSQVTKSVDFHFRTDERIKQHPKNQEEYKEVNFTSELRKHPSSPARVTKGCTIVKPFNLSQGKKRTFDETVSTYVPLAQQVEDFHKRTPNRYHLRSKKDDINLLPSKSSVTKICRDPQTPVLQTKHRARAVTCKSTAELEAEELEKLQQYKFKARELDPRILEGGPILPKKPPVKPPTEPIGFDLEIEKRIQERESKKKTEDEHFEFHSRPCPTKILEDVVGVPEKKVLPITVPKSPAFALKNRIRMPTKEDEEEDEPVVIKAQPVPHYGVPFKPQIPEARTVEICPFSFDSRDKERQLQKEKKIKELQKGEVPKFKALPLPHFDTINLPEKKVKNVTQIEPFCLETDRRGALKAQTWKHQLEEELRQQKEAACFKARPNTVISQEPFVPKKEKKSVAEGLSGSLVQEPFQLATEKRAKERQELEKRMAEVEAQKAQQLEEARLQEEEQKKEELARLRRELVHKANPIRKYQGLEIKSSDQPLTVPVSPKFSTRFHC
Chain of UniProt Q12800 (Q12800 whole entry, looked up): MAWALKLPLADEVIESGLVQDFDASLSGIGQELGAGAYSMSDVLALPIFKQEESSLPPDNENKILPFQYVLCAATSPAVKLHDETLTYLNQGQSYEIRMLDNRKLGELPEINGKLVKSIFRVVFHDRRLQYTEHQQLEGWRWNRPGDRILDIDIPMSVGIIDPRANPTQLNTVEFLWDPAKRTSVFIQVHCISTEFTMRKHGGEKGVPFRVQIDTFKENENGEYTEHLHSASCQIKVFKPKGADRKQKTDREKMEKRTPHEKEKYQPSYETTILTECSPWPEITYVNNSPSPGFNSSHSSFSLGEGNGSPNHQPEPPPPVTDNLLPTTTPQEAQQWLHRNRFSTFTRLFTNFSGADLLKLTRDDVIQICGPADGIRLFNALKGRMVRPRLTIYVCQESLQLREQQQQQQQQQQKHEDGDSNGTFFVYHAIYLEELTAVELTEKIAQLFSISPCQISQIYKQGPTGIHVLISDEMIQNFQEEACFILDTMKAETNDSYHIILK
Chain of UniProt Q9NZI7 (Q9NZI7 whole entry, looked up): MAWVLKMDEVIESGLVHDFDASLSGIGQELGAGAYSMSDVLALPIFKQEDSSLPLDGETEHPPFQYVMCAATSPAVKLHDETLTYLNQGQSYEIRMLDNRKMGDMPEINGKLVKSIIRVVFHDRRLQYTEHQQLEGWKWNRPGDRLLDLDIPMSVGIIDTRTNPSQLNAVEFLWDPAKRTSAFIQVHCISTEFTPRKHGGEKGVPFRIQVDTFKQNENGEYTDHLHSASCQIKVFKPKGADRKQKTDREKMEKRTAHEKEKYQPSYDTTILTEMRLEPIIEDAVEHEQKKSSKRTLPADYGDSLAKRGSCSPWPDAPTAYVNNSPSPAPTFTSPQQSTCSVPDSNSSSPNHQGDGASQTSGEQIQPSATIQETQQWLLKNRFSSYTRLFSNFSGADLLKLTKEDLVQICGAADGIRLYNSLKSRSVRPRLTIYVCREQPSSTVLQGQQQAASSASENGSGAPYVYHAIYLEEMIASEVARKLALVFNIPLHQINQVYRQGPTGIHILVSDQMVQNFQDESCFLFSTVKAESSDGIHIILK
Chain of UniProt O95857 (O95857 whole entry, looked up): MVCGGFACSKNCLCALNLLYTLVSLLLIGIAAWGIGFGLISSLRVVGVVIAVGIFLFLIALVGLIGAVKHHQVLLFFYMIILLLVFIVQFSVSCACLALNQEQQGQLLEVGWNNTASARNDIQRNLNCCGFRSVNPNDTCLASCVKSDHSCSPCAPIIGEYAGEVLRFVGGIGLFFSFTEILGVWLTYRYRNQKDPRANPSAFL
Chain of UniProt O43615 (O43615 whole entry, looked up): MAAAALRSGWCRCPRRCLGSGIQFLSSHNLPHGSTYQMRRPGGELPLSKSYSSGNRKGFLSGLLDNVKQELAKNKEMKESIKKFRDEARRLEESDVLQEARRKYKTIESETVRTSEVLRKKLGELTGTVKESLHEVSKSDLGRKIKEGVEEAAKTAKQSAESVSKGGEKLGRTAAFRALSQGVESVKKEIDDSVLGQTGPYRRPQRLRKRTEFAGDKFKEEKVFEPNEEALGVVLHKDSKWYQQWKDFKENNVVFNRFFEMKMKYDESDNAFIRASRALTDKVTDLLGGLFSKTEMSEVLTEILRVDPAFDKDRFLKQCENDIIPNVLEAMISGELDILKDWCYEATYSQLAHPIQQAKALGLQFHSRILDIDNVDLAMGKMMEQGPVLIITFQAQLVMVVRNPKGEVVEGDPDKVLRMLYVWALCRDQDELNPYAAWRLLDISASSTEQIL
Chain of UniProt Q9BQE3 (Q9BQE3 whole entry, looked up): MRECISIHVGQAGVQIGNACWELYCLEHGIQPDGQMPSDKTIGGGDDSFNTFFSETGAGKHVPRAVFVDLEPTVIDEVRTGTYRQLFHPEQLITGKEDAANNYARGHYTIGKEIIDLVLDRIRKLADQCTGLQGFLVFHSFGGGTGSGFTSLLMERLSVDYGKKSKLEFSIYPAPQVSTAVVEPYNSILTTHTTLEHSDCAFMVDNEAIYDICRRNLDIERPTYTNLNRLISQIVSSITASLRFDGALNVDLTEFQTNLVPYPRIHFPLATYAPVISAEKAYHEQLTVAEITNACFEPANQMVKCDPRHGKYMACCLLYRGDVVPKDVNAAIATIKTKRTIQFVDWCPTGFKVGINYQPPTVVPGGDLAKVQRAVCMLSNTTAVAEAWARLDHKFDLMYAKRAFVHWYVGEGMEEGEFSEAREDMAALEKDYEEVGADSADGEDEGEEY

Target | log2 fold change (erlotinib) | log2 fold change [1] | log2 fold change [2] | log2 fold change [3] | log2 fold change [4] | log2 fold change [5] | log2 fold change [6] | log2 fold change [7] | log2 fold change [8] | log2 fold change (IRAK-1-4 Inhibitor I) | log2 fold change (ibrutinib) | log2 fold change [9] | log2 fold change (ralimetinib) | log2 fold change [10] | log2 fold change [11] | log2 fold change [12] | log2 fold change [13] | log2 fold change [14] | log2 fold change [15] | log2 fold change [16]
TRA2A (UniProt Q13595) | -0.164 | -0.261 | -0.092 | -0.03 | -0.137 | 0.038 | -0.024 | 0.083 | -0.234 | -0.102 | 0.127 | -0.018 | -0.079 | -0.013 | 0.21 | -0.027 | 0.039 | 0.056 | 0.019 | -0.007
TFCP2 (UniProt Q12800) | -0.035 | 0.08 | -0.115 | 0.01 | -0.042 | -0.007 | -0.02 | -0.038 | -0.044 | 0.035 | -0.055 | 0.054 | 0.032 | -0.028 | 0.051 | -0.026 | 0 | 0.059 | -0.02 | 0.026
TPX2 (UniProt Q9ULW0) | -0.014 | -0.008 | 0.032 | -0.022 | -0.013 | 0.019 | 0.001 | -0.005 | -0.026 | 0.006 | 0.024 | -0.01 | 0.003 | -0.006 | 0.036 | -0.005 | -0.008 | 0.062 | 0.001 | -0.01
TUBA4A (UniProt P68366) | 0.074 | 0.019 | -0.017 | -0.034 | -0.01 | -0.036 | -0.017 | 0 | 0.036 | 0.032 | -0.012 | 0.023 | 0.012 | 0.017 | 0.023 | -0.031 | -0.013 | 0.017 | -0.017 | 0.012
TPP2 (UniProt Q5VZU9) | 0.043 | -0.036 | 0.086 | -0.012 | 0 | 0.131 | -0.013 | 0 | 0.066 | 0.005 | 0.073 | -0.025 | -0.018 | 0.046 | -0.041 | 0.056 | 0.018 | -0.049 | -0.017 | 0.061
TIMM44 (UniProt O43615) | -0.019 | -0.02 | -0.008 | -0.019 | 0.041 | -0.012 | 0.03 | -0.019 | 0.004 | -0.011 | 0.03 | 0.005 | -0.008 | -0.076 | 0.013 | 0.066 | 0.025 | -0.035 | -0.005 | 0.015
TUBA1C (UniProt Q9BQE3) | 0.007 | -0.028 | 0.044 | -0.019 | -0.012 | 0.031 | -0.077 | -0.008 | 0.014 | 0.04 | -0.001 | 0.017 | 0.007 | -0.043 | 0.032 | 0.015 | -0.035 | -0.012 | 0.043 | 0.009
TPST2 (UniProt O60704) | -0.064 | -0.062 | 0.042 | 0.049 | -0.002 | -0.016 | -0.06 | 0.015 | 0.032 | -0.038 | -0.098 | -0.036 | 0.006 | 0.019 | -0.08 | 0.039 | -0.06 | -0.039 | -0.036 | -0.08
TUBB1 (UniProt Q9H4B7) | 0.011 | 0.091 | 0.005 | 0.01 | 0.022 | -0.011 | 0.014 | 0.015 | 0.027 | 0.019 | -0.005 | -0.01 | -0.003 | -0.007 | 0 | 0.049 | 0.028 | -0.036 | 0.002 | 0.012
UBP1 (UniProt Q9NZI7) | 0.018 | -0.109 | -0.095 | 0.048 | 0.016 | 0.01 | 0.032 | -0.034 | -0.017 | 0.029 | -0.006 | 0.056 | 0.024 | -0.004 | 0.048 | -0.028 | 0.047 | 0.03 | -0.037 | 0.004
TUBE1 (UniProt Q9UJT0) | 0.051 | -0.267 | 0.095 | -0.059 | -0.063 | -0.078 | -0.033 | -0.113 | 0.047 | 0.023 | 0.065 | -0.017 | 0.05 | -0.034 | 0.024 | -0.001 | 0.027 | -0.02 | 0.001 | -0.03
TSPAN13 (UniProt O95857) | 0.002 | 0.053 | 0.06 | 0.003 | -0.002 | 0.008 | -0.167 | 0.202 | -0.053 | -0.051 | 0.018 | -0.001 | -0.048 | -0.044 | -0.083 | 0.102 | 0.036 | 0.088 | 0 | -0.043
TPM4 isoform 2 (UniProt P67936) | -0.06 | 0.011 | -0.048 | 0.067 | 0.002 | 0.024 | -0.016 | 0.016 | -0.015 | -0.022 | -0.062 | 0.016 | -0.005 | 0.032 | -0.034 | -0.027 | -0.025 | -0.06 | -0.004 | 0
TTC12 isoform 2 (UniProt Q9H892) | 0.066 | -0.051 | 0.055 | 0.007 | -0.081 | -0.037 | -0.019 | -0.006 | 0.034 | 0.231 | -0.002 | -0.073 | 0.053 | 0.128 | -0.032 | -0.049 | -0.042 | 0.037 | -0.14 | -0.003
TTC38 (UniProt Q5R3I4) | 0.037 | 0.015 | 0.009 | 0.039 | 0.007 | 0.035 | -0.022 | -0.003 | 0.068 | -0.004 | -0.049 | 0.033 | 0.008 | 0.007 | -0.011 | 0.005 | 0.332 (active) | -0.013 | 0.067 | 0.014
TIAL1 isoform 2 (UniProt Q01085) | 0.015 | -0.001 | 0.023 | -0.015 | -0.019 | -0.035 | 0.059 | 0 | 0.017 | 0.058 | 0.018 | -0.004 | -0.063 | -0.001 | -0.001 | 0.049 | 0.015 | -0.167 | -0.06 | -0.012
